Compounds with a hit are over-represented: about 20% of the library has one in this group of screens.
HCMV inh – inhibitors of human cytomegalovirus; HFF cells, HCMV-luciferase reporter, 72 h; active compounds read low; activity change, negative = inhibition, % at 57.5 µM; actives 4.5% (n = 410,000); in the data active = activity change below about -60%; inconclusive = no clear call, values can overlap the other calls; inactive = above about -39%; also: % is scaled to controls: 0 for no effect and ±100 for the full control effect
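HFF cells seeded 16 h at 37C, treated with compounds, infected with luciferase-reporter HCMV at MOI 1 PFU/cell; luciferase read at 72 h post infection, normalized to buffer-only and Salinomycin controls.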
Cycloheximide cs – counter-screen for Shiga toxin inhibitors: cycloheximide protein synthesis inhibition; cell reporter, cycloheximide protein synthesis inhibition counterscreen; max response, %; actives 12% (n = 300,000); AID 2314; in the data active = max response mostly above about 13%, no sharp cut-off; inactive = mostly below about 14%; also: read at 38.3 µM for the half of the compounds with a filed dose; 0% is about no effect
Pf growth 96h – P. falciparum growth inhibition at 96 hours | actives 6.9% (n = 320,000) | AID 504834 | P. falciparum luciferase reporter growth, 96 h | Potency, µM (doses to about 28.7 µM), for the others: top-dose activity change, negative = inhibition, most hits filed as inhibitors; also: potency is read from the fitted curve at half-maximal effect; % is scaled to controls: 0 for no effect and ±100 for the full control effect
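96 h incubation, 37 C, 5% CO2, of luciferase-reporter P. falciparum-infected RBCs (2% hematocrit, 0.05% parasitemia final) with test compounds; endpoint luminescence.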
Shiga toxin inh – Shiga toxin inhibition; Vero cells, Shiga toxin protein synthesis inhibition reporter; inhibition, % at 38.7 µM; actives 9.2% (n = 290,000); AID 2315; in the data active = inhibition mostly above about 28%, no sharp cut-off; inactive = mostly below about 43%; also: 0% is about no effect
Pf growth 48h – inhibits P. falciparum growth in the first generation, 48 h. Potency, µM (top dose mostly 28.7 µM), inactives show at the top dose activity change, negative = inhibition, most hits filed as inhibitors. actives 5.9% (n = 310,000). P. falciparum luciferase growth in erythrocytes, 48 h; also: potency is read from the fitted curve at half-maximal effect; % is scaled to controls: 0 for no effect and ±100 for the full control effect
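Luminescence readout; reporter = integrated firefly luciferase in P. falciparum. RBC culture at 2% hematocrit, 0.1% parasitemia final, 37 C/5% CO2; decreased signal taken as growth inhibition.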
* hit, by the source's call; i = inactive; ? = inconclusive; . = not tested or not shown; + = active, no number; ! = not active in a repeat; [ ] = dose if it differs, or a comment. Unless noted, calls follow the shape of the dose curve; as a rule, active = well fitted inhibition curve with a large enough effect; inconclusive = small, poorly fitted or top-dose-only effect, or another doubt; inactive = no such curve, though single readings can be large or run the other way.

SMILES	HCMV inh	Cycloheximide cs	Pf growth 96h	Shiga toxin inh	Pf growth 48h
c1ccc(C(c2ccccc2)c2noc(CN3CCC(c4ccncc4)CC3)n2)cc1	11	0	?	-18	10µM*
CN(C(=O)c1cc2n(n1)C(C(F)(F)F)CC(c1ccco1)N2)c1ccccc1 (centres undefined)	37	-7	-14%	-6	-4%
CCOC(=O)C1CCN(C(=O)COc2ccc(S(=O)(=O)NC(C)(C)C)cc2)CC1	5	-3	.	-4	-26%
CCc1ccc(NC(=O)CSc2nccn2-c2ccc(F)cc2)cc1	-66*	.	.	.	.
N#Cc1c[nH]n2c(NC3CCCC3)c(-c3cccc(Br)c3)nc12	-4	.	.	.	.
CC(Cc1cccs1)NC(=S)Nc1ccc(Cl)cc1 (centres undefined)	-92*	21*	?	45*	-6%
COc1ccc(/C=C/C(=O)NC(=S)Nc2ccccn2)cc1	47	47*	62%	90*	107%
CCn1c(SCC(=O)N2CCc3ccccc32)nnc1-c1ccco1	?	-3	?	-6	-14%
O=C1COc2ccc(C(=O)COC(=O)Cc3c(F)cccc3Cl)cc2N1	-35	.	-4%	.	-14%
COc1ccccc1C(=O)NCCC(=O)N(C)Cc1cccs1	-1	.	5%	.	-5%
CCCCNC(=O)c1ccc2c(c1)S(=O)(=O)c1ccccc1C2=O	-18	-2	-20%	-6	13%
COc1ccc(OC)c(-c2cc(C(=O)N3CCc4ccccc4C3)no2)c1	-10	8	9.3µM*	-11	22%
COC(=O)c1cc(-c2ccccc2)sc1NC(=O)c1cc(C)on1	.	-3	.	-13	32%
Cc1cccc(-n2c(N)cc(=O)nc2SCC(=O)Nc2cc(C)on2)c1	-32	-2	-14%[5.75 µM]	3	?
COc1ccc(NC(C)C(=O)Nc2ccc(C#N)cc2)cc1Cl (centres undefined)	-2	-1	2.3µM*	-8	.
COC(=O)C1(O)CC(c2ccccc2)C(C(=O)c2ccccc2)N1c1ccc(Br)cc1 (centres undefined)	-14	.	.	.	.
CN(C)c1ccc(C(=S)N2CCN(c3ccc([N+](=O)[O-])cc3)CC2)cc1	15	7	-6%	4	-1%
Fc1ccccc1OCCCCCCN1CCCC1	5	17*	-9%	42	-29%
COc1ccc(NC(=O)CCSc2nc(C)cs2)cc1	78	32*	-3%	131*	84%
C[C@@H]1CCCCO[C@H](CN(C)C(=O)Nc2ccccc2)[C@@H](C)CN([C@H](C)CO)C(=O)c2cc(NS(=O)(=O)c3cn(C)cn3)ccc2O1	-2	.	.	.	.
COc1cccc(Nc2nc3ccc(OC)cc3s2)c1	-26	57*	82%	89*	473%
CCC(N)Cc1c[nH]c2ccccc12 (centres undefined)	11	1	0.67µM*!	-5	5%
CCCCC(=O)Nc1cccc(-c2csc(-c3ccccc3)n2)c1	?	12	?	61*	?
Cc1nn(-c2ccccc2)c(C)c1C(=O)OCC(=O)NC12CC3CC(CC(C3)C1)C2	-31	-1	10µM*	6	?
O=C/C(=C\Nc1ccccn1)c1nc2ccccc2o1	41	27*	-22%	+	?
SMILES	HCMV inh	Cycloheximide cs	Pf growth 96h	Shiga toxin inh	Pf growth 48h
COc1ccc(CSCC(=O)Nc2ccccc2SC)cc1	?	0	-14%	-10	0%
COc1ccc(NC(=O)COc2ccccc2Cl)cc1S(=O)(=O)N1CCCCC1	?	.	10µM*	.	12µM*
CCCCCC(=O)NC(=S)Nc1ccc(NC(=O)c2ccco2)cc1	?	-1	?	10	?
COc1ccc2nc(NC(=O)CSc3nnc(C)n3N)sc2c1	63	35*	437%	51*	157%
CCCCNC(=O)Nc1ccccc1CC	-10	-1	-14%	-3	-7%
COCCn1c(SCC(=O)NNC(=O)c2ccccc2)nc2ccccc2c1=O	-13	2	?	-12	-14%
COc1ccc(CCNC(=O)CSc2nnnn2-c2cccc(C(C)=O)c2)cc1OC	-3	.	.	.	.
C#CC(CC)(CC)NC(=O)c1cc(S(=O)(=O)N2CCCCC2)ccc1N1CCOCC1	-11	.	?	.	?
CN(C)/N=C/c1ccc(OS(=O)(=O)c2ccccc2)cc1	26	47*	5%	64*	114%
O=C(CN1CCCCC1)c1ccc(OC(F)F)cc1	21	-5	-15%	-6	7%
CCOCCCn1c(=N)c(C(=O)NCc2cccnc2)cc2c(=O)n3cc(C)ccc3nc21	-67*	.	.	.	.
CC(C)/C=N/NC(=O)c1ccc(Cl)cc1	-4	24*	20%	38	3%
COc1cccc(OCC(=O)O/N=C(\N)c2ccc(OC)c(OC)c2)c1	45	9	6.6µM*	1	15%
CC/C(=N\NC(=O)c1ccccc1)c1c(O)n(Cc2ccccc2)c(=O)[nH]c1=O	0	57*	51%	54*	25%
COc1cccc(C(=O)NN=C2CCCC2)c1	45	38*	?	67*	18%
Cc1ccccc1-c1nn(-c2ccc(F)cc2F)cc1CNCCN(C)C	-34	-2	13µM*	-4	?
C#CCOCCOCCOCCNc1nc(N2CCN(C(=O)CCCCCCCCCCNC(=O)Cn3cc(C[C@@H](C)O)nn3)CC2)nc(N2CCN(C(=O)CCCCCCCCCCNC(=O)[C@@H](CCC(=O)O)n3cc(CCCCCN)nn3)CC2)n1	20	.	?	.	1µM*
COc1ccc(S(=O)(=O)N2CCCc3ccccc32)cc1OC	?	33*	57%	55*	12µM*
O=C1c2oc3ccc(F)cc3c(=O)c2C(c2ccccc2)N1CC1CCCO1 (centres undefined)	-20	1	5%	-4	25%
CN(Cc1ccco1)C(=O)c1c[nH]c2ccc(S(=O)(=O)Nc3ccc4c(c3)OCCO4)cc2c1=O	-18	18*	2%	-19	-9%
CCOCCCNC(=O)c1ccc(N2CC3CC(C2)c2cccc(=O)n2C3)c(NC(=O)Nc2cccc(OC)c2)c1 (centres undefined)	-21	1	-11%	-4	?
COc1cc(C(=O)Nc2ccc(-c3nc4cc(C)c(C)cc4o3)cc2)cc(OC)c1OC	14	.	.	.	.
CNC(=O)c1[nH]nc2c1CCc1cc(OC)ccc1-2	10	57*	5%	87*	?
COc1ccc(NC(=O)CSc2nc3c([nH]c4ccccc43)c(=O)n2-c2ccccc2)c(OC)c1	-10	.	.	.	.
CCOc1ccc(NC(=O)CCCc2nnc3n(C)c(=O)c4sccc4n23)cc1	-29	.	.	.	.
CCSc1nn(CC(=O)Nc2ccc(C(=O)OC)cc2)c(N)c1S(=O)(=O)c1ccc(C)cc1	4	.	.	.	.
CCN(CC)c1ccc(N=CN2CCOCC2)cc1	-19	-3	?	6	?
CC(=O)N1CCN(c2ccc(NC(=O)C(C)Oc3ccc(Cl)cc3Cl)cc2)CC1 (centres undefined)	0	4	?	-10	.

Source: PubChem
